From PubChem
HPGD inh: qHTS Assay for Inhibitors of HPGD (15-Hydroxyprostaglandin Dehydrogenase) | purified HPGD, NADH fluorescence kinetic, PGE2 substrate | 150,000 tested, 4.3% active | Potency, µM, inactives show at the top dose activity change, negative = inhibition, usual class: inhibitors | 15-hydroxyprostaglandin dehydrogenase [NAD(+)] (Homo sapiens), P15428; note: potency is the fitted concentration of half-maximal effect
Target sequence (P15428 whole entry, looked up): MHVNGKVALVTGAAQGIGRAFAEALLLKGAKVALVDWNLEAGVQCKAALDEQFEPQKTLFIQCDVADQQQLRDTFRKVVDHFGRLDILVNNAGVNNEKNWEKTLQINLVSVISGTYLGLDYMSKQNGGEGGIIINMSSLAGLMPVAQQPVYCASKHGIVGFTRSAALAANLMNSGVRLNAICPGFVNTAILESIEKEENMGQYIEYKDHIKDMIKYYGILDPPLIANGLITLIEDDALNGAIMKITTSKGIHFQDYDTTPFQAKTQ
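NADH formation kinetics: reaction with 30 uM PGE2 and 1 mM NAD+ (final), 20 nM enzyme, Tris-HCl pH 8 with Tween 20, after 15 min compound preincubation at room temperature. Fluorescence change, last versus first of five reads.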
PNC inhibitor: High Content Assay for Compounds that inhibit the Assembly of the Perinucleolar Compartment; AID 2417, 2010; 140,000 tested, 3.1% active; PC3M PTB-GFP, PNC prevalence imaging, 16 h; hits give low values; activity change (PNC), negative = inhibition, % at 10 µM;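 active = readout at or below -70, meaning at least 70% loss of cells showing the perinucleolar compartment, a nuclear body marking cancer cells; inconclusive = readout between -30 and a set limit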;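 note: plate controls were DMSO wells for no effect and camptothecin positive control wells for full effect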
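Compounds are pinned in duplicate onto adhered PC3M cells stably expressing GFP-tagged PTB and incubated 16 h at 37 C. Cells are then fixed, nuclei stained with Hoechst, and PNC-positive cells counted.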
IMPase cell inh: qHTS Assay for Identifying the Cell-Membrane Permeable IMPase Inhibitors | inhibition (IP1 accumulation), % at 46.1 µM | Inositol monophosphatase 1 (Rattus norvegicus), P97697 | AID 901, 2007 | CHO-M1 cells, IP1 accumulation, HTRF TR-FRET ratio | 120,000 tested, under 10 active; active = well fitted curve in the direction sought with a large enough effect in the signal ratio, not every such curve was filed as active; inconclusive = small, poorly fitted or top-dose-only effect, or a change in a side signal; inactive = no such curve, though single readings can be large or run the other way; the % refers to the signal ratio;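 note: cells stimulated with carbachol in lithium chloride buffer; plate controls were DMSO basal wells for no effect and reference inhibitor wells for full effect; higher means more IMPase inhibition seen as more IP1 and lower FRET ratio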
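CHO-M1, 2000 cells/well, cultured 16–30 h; cpd up to 46 uM; carbachol (50 uM solution, stimulation buffer w/ 50 mM LiCl, pH 7.4), 30 min 37C; IP-One TR-FRET, 10 min RT; Ex 320/Em 665, 620; Hill-fit AC50.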
ALDH1A1 block: qHTS Assay for Inhibitors of Aldehyde Dehydrogenase 1 (ALDH1A1); Aldehyde dehydrogenase 1A1 (Homo sapiens), P00352; Purified ALDH1A1, NADH fluorescence, propionaldehyde substrate; Potency, µM (titrated, usually from 75.3 µM), for inactives: at the top dose activity, negative = inhibition, hits mostly inhibitors; 220,000 tested, 7.3% active; AID 1030, 2008;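 note: potency is the fitted concentration of half-maximal effect; plate controls were no enzyme wells and a reference inhibitor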
Target sequence (P00352 whole entry, looked up): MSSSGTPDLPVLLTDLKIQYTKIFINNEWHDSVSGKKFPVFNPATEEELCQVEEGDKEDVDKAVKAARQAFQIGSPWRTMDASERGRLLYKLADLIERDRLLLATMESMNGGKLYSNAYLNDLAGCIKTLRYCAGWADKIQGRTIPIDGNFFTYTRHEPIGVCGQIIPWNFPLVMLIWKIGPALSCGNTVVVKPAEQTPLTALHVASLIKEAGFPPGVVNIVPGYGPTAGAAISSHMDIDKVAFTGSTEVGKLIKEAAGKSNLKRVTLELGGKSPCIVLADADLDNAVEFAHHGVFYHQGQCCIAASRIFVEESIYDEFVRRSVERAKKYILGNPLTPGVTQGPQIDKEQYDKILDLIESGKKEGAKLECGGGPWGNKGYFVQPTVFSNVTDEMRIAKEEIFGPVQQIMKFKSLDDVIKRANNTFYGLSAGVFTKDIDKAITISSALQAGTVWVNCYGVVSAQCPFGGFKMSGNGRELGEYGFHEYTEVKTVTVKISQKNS
IMPase Li cell: qHTS Assay for Identifying the Cell-Membrane Permeable IMPase Inhibitors: Potentiation with Lithium; CHO-M1 cells, IP1 TR-FRET (IP-One), carbachol + lithium; Potency, µM (titrated, usually from 59.4 µM), for inactives: at the top dose activity, negative = IMPase inhibition, actives largely listed as inhibitors; 210,000 tested, 0.35% active; AID 1457, 2008; active = well fitted inhibition curve with a large enough effect; inconclusive = small, poorly fitted or top-dose-only effect; inactive = no such curve, though single readings can be large or run the other way;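 note: IP1 builds up when IMPase is blocked and the TR-FRET signal falls; potency is the fitted concentration of half-maximal effect; plate controls were basal vehicle for no effect and high inhibitor control for full effect; nearly all actives have a fitted effect of over 50% in size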
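IP1 accumulation measured by competitive TR-FRET in lysed CHO-M1 cells after 30 min compound exposure at 37C, with a small lithium addition to potentiate weak responses. Hill-equation AC50 from ratio and donor-channel data.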
* marks the source's active call; other numbers are inactive results; ? = inconclusive; · = no result given; [ ] = remark or other dose. Only some compounds are listed: those with a hit (about 11% of all), similar ones and a draw of the others. Unless noted, calls come from the whole dose curve; as a rule, active = well fitted inhibition curve with a large enough effect (not every such curve was filed as active); inconclusive = small, poorly fitted or top-dose-only effect, or another doubt; inactive = no such curve, though single readings can be large or run the other way. Unless noted, % is set by controls: 0 for no effect and ±100 for the full control effect.

SMILES	HPGD inh	PNC inhibitor	IMPase cell inh	ALDH1A1 block	IMPase Li cell
Cc1cccc(N(CC(N)=O)C2SC(=O)NC2=O)c1 (configuration not stated)	-11%	-100*	-4	2%	1%
COc1ccccc1/C=N/N(C(C)=O)c1nc(-c2ccc(F)cc2)cs1	0%	9	5	3%	17%[38.3 µM]
CCOC(=O)c1c(NC(=O)COc2ccccc2Br)sc2c1CCCCC2	·	·	5	·	·
COc1cc(-c2nc3n(n2)C(c2ccc(F)cc2)C(C(N)=O)=C(C)N3)cc(OC)c1OC (configuration not stated)	·	·	2	·	·
O=c1n(-c2ccccc2)c(=O)n2n1CCCC2	-8%	-120*	-9	-4%	-5%[38.3 µM]
Cc1ccc(NS(=O)(=O)c2cccc([N+](=O)[O-])c2)nc1	·	·	·	11µM*	-4%
CCc1c(OC(C)=O)c2ccccc2n(C)c1=O	-24%	?	·	?	-3%
Ic1ccc2c(c1)N(c1ccccc1)c1cc(Nc3ccc4nc5ccc(I)cc5[n+](-c5ccccc5)c4c3)ccc1N2	-16%	·	·	?	6%
CCCCOc1ccc(C(=O)N2CCC(C)CC2)cc1	1µM*	17	-14	-10%	21%[38.3 µM]
N#Cc1c(SCC(=O)N2CCCCC2)nsc1SCC(=O)N1CCCCC1	13µM*	18	6	18µM*	5%[38.3 µM]
Cc1c(C(c2ccc(O)cc2)c2c(C)n(C)n(-c3ccccc3)c2=O)c(=O)n(-c2ccccc2)n1C	·	·	·	-13%	4%
CC(=O)Nc1ccc(-c2nnc(SCC(=O)Nc3ccc4c(c3)oc3ccccc34)n2C)cc1	-19%	29	-1	0.4µM*	-18%[38.3 µM]
CCCCC(=O)NCc1ccc(Cl)cc1	14µM*	12	·	17%	7%
O=[N+]([O-])c1ccc(Oc2ccc(-c3cnc4ccccc4n3)cc2[N+](=O)[O-])cc1	-10%	22	1	-6%	25%
O=C(c1ccccc1)N1CCCc2ccccc21	-15%	18	1	-7%	9%
OCCNc1nc(-c2ccccc2)nc2ccccc12	·	·	·	1%	-2%
O=C(CSCc1ccccc1)Nc1ccc(F)cc1F	·	·	·	24µM*	9%
Cc1cc[n+](-c2[nH]c(=O)sc2/C=N/N=C(\[O-])c2ccccc2)cc1C	·	·	·	22µM*	13%
CCc1ccc(C(=O)Nc2ccc(S(=O)(=O)Nc3nc(C)cc(C)n3)cc2)o1	-15%	-107*	7	?	18%[38.3 µM]
N=C1C=CC=C2C1=NC1(CCCCC1)N2O	2%	?	?	?	41%
COC(=O)C(CC(C)C)NC(=O)c1ccc([N+](=O)[O-])c(C)c1 (configuration not stated)	-7%	89	8	0%	-4%[38.3 µM]
CC(=O)Nc1ccc(S(=O)(=O)Nc2nc3ccc(C)cc3s2)cc1	-21%	?	3	-14%	-5%[38.3 µM]
Brc1ccc(CSc2nnc(-c3ccco3)o2)cc1	25µM*	16	·	-6%	-10%
Cc1sc(NC(=O)CSc2nnc(C(C)C)n2C)c(C#N)c1C	2%	-86*	-4[0.369 µM]	-10%	0%
COc1ccc(C(=O)NC2CCN(C(=O)Nc3ccccc3Cl)CC2)cc1	·	·	·	0%	9%
SMILES	HPGD inh	PNC inhibitor	IMPase cell inh	ALDH1A1 block	IMPase Li cell
Cc1cccc(NC(=O)C2CCC(CNS(=O)(=O)c3ccc(Br)s3)CC2)c1 (configuration not stated)	·	·	4	·	·
O=C(CSc1ncnc2c1cnn2Cc1ccccc1)Nc1ccc2c(c1)OCCO2	0%	?	-1	13µM*	17%[38.3 µM]
O=c1cc(-c2ccccc2O)oc2ccc3ccccc3c12	-1%	·	-6	3%	13%
Nc1ccn([C@H]2O[C@H](CO)[C@@H]3[O][Sn]([c]4ccccc4)([c]4ccccc4)[O][C@H]32)c(=O)n1	-17%	·	·	-14%[13.5 µM]	4%
Cc1ccccc1N1C(=O)c2cccc3c(N(C)CCO)ccc(c23)C1=O	-19%	-80*	6	?	-1%[38.3 µM]
O=C(COC(=O)c1ccc(CNS(=O)(=O)c2ccc(F)c(Cl)c2)cc1)NCC1CCCCC1	-10%	54	6	9%	7%
C=CC1=C2C=C(C3CC3)N(Cc3ccco3)C=C2C(=O)C(C)(OC(=O)c2ccco2)C1=O (configuration not stated)	-2%	·	·	0%[13.5 µM]	-1%
O=C(CSc1ncnc2c1oc1ccccc12)NC1CCCCC1	?	16	-18	?	11µM*
Oc1cccc(C(=S)N2CCN(Cc3ccccc3)CC2)c1	14µM*	-24	12	11µM*	0%
O=C1CC(NCc2ccc3c(c2)OCO3)C(=O)N1CCc1ccccc1 (configuration not stated)	-19%	0	14	14µM*	19%[38.3 µM]
CCOc1ccc(N2CCCn3c2nc2c3c(=O)n(CCc3ccccc3)c(=O)n2C)cc1	?	23	7	11µM*	13%[38.3 µM]
COc1ccc2c(CC#N)c[nH]c2c1	-12%	-25	-6	5%	10%[38.3 µM]
COC1=CC(=O)C(O)=C/C1=C\C=C\c1ccccc1	11µM*	·	·	13µM*	33%
CC(Oc1ccccc1)C(=O)Nc1nc2c(s1)C(=O)CC(C)(C)C2 (configuration not stated)	-24%	?	3	14µM*	-14%[38.3 µM]
O=C(/C=C/c1ccccc1[N+](=O)[O-])NC1CCCC1	·	·	·	14µM*	5%
COc1ccc(-n2c(C)nc3cc(C(=O)N4CCOCC4)ccc32)cc1	2.2µM*	?	10	?	23%[38.3 µM]
Cc1oc2cc3c(C(=O)N4CCCCC4)c(C)oc3cc2c1C(=O)N1CCCCC1	4.5µM*	-6	5	?	-12%[38.3 µM]
O=C(Nc1cc2c(cc1C(=O)c1ccc(Br)cc1)OCCO2)c1ccc(Cl)cc1	·	·	-5	·	·
Clc1ccc(-n2nnc(-c3nccs3)n2)cc1Cl	·	·	·	25µM*	-13%
Cc1ccc(OCc2n[nH]c(=S)n2N)cc1C	·	·	·	-14%	-4%
COCCNC(=O)c1ccc(CS(=O)(=O)c2ccc(C)cc2)o1	-5%	-19	-3	6%	-11%[38.3 µM]
O=C(Nc1ccc(Br)c(Cl)c1)c1ccco1	22µM*	?	1	-13%	8%[38.3 µM]
CC(=O)c1ccc(NC(=S)Nc2cccc(S(=O)(=O)Nc3c(C)n(C)n(-c4ccccc4)c3=O)c2)cc1	·	·	·	25µM*	5%
O=C(Nc1cccc(-c2cn3c(n2)SCC3)c1)c1ccc(Br)o1	·	·	·	16µM*	-8%
Cc1ccc(-c2nc(-c3cccnc3)sc2CC(=O)Nc2ccc3nc(C)sc3c2)cc1	-9%	?	·	7%	4%
C/C(=N\NC(=O)c1ccccn1)c1ccc(C(=O)O)s1	·	·	·	10µM*	7%
CCN(CC)S(=O)(=O)c1ccc(Oc2cccc(C(C)=O)c2)nc1	-14%	-21	1	14µM*	11%[38.3 µM]
CCCn1c(SCC(=O)Nc2ccccc2-c2ccccc2)nnc1-c1ccoc1C	-2%	14	-4	32µM*	8%[38.3 µM]
